For 40 compounds, Potency results are on record in PubChem BioAssay (NCATS).

Inconclusive results are not listed. Where a call stands in place of a potency, no number is given. Calls of active or inactive are those of the source. Calls come from the whole dose curve; as a rule, active = well fitted cell-killing curve with a large enough effect; inconclusive = small, poorly fitted or top-dose-only effect; inactive = no such curve, though single readings can be large or run the other way.
Potency is the fitted concentration of half-maximal effect.

The nature of this test: qHTS of pediatric cancer cell lines to identify multiple opportunities for drug repurposing: Primary screen for OHS-50 cells (AID 1347103). Note: nearly all actives have a fitted effect of over 40% in size. The conditions noted are these: OHS-50 osteosarcoma viability, CellTiter-Glo luminescence, 48 h; series mostly up to 57.3 µM. From the text:
Drug repurposing or repositioning has been offered as a strategy for drug development in oncology programs. This approach has special potential for childhood cancers and other rare or orphan diseases, where the expected return on new drug development has been a disincentive to pharmaceuticals.
In this project we exploit the poly-pharmacology of drugs to discover new indications via phenotypic screening of a panel of 19 well-characterized cell lines derived from solid tumors seen in children and adolescents. The goal is to identify approved drugs with previously unrecognized anticancer properties that has the potential to reveal new mechanisms and biological processes involved in carcinogenesis or drug resistance. We employed a titration-based paradigm (quantitative high-throughput screening or qHTS), where all compounds were tested at multiple concentrations for their effect on cell viability. Concentration-response curves (CRCs) were derived directly from the primary screen, and both potency and efficacy values were used to identify compounds with robust bioactivity profiles. We screened the NIH Chemical Genomics Center (NCGC) Pharmaceutical Collection (NPC) and Mechanism Interrogation Plate (MIPE) small molecule collections of approved and investigational compounds against these cell lines; and measured metabolically active cells after 48 hours of compound treatment as a proxy for cell viability.
Assay Submitter: Nathalia J. Martinez, National Center for Advancing Translational Sciences, National Institutes of Health, Rockville, MD, USA; email: natalia.martinez@nih.gov
[1] Shen, M et al. Quantitative high-throughput phenotypic screening of pediatric cancer cell lines identifies multiple opportunities for drug repurposing. Oncotarget 2017 Dec 19;9(4):4758-4772. PMID 29435139.
The cells were obtained from University of North Carolina (UNC), Pediatric Preclinical Testing Program (PPT), and Coriell Institute (CI).
qHTS cell viability assay:
Cells were assayed in growth media at a density of 500-1,000 cells/well. Five microliters of cells were dispensed into 1,536-well, white, solid-bottom, TC-treated plates (Greiner Bio One) using a multidrop dispenser and incubated at 37 degrees C, 5% CO2, under a humidified atmosphere for 5 hours. Twenty-three nanoliters of compounds and controls (neutral control DMSO or positive control bortezomib at final concentration of 2.3 µM) were subsequently transferred by Kalypsys pintool. For primary screens, the MIPE collection was tested at 11-point dilutions (final concentrations range from 0.78 nM to 46 µM) and the NPC collection at 8-point dilutions (final concentrations range from 0.59 nM to 46 µM). Compounds tested in follow-up screens were assayed at 11-point dilutions. Cells were incubated for 48 hours, followed by addition of 3 µL of CellTiter-Glo (Promega). After a 15 min incubation at room temperature, samples were analyzed for luminescence intensity using a ViewLux High-throughput CCD imager equipped with clear filters.
Take `CC(=O)[O][Hg][c]1ccccc1`: the Potency is 4.9 µM (active).

Consider `Cc1[nH]nc2ccc(-c3cncc(OC[C@@H](N)Cc4c[nH]c5ccccc45)c3)cc12`, for which the Potency is 1.53 µM (active).

With `CC[C@@H]1[C@@H](C)O[C@@](O)([C@@H](C)[C@H](O)[C@H](C)[C@H]2OC(=O)C=CC=C[C@@H](C)[C@@H]([C@@H](C)[C@@H](O)[C@H](C)[C@@]3(O)C[C@H](O[C@H]4C[C@H](O)[C@H](O)[C@H](C)O4)[C@H](CC)[C@@H](C)O3)OC(=O)C=CC=C[C@@H]2C)C[C@H]1O[C@H]1C[C@H](O)[C@H](O)[C@H](C)O1`, the Potency is 0.306 µM (active).

On to `CCCC[N+]1(C)[C@H]2CC(OC(=O)[C@H](CO)c3ccccc3)C[C@H]1[C@H]1O[C@H]12` (stereo not given in full), for which the Potency entry was “inactive”.

For the compound `CC(C)(C)c1cc(C=C(C#N)C#N)cc(Br)c1O`, the Potency was 30.6 µM (active).

With `Cc1nc(-c2ccc(-c3ccc(C(=O)N4CCc5cc6c(cc54)C4(CCN(C)CC4)CO6)cc3)c(C)c2)no1`, the Potency result was “inactive”.

Take `O=S(=O)(CC1CS1)c1ccc(Oc2ccccc2)cc1` (stereo not given): the Potency was 30.6 µM (active).

On to `CC(O)CN1CCN(CC(=O)[O-])CCN(CC(=O)[O-])CCN(CC(=O)[O-])CC1.[Gd+3]` (stereo not given), for which the Potency entry was “inactive”.

In the case of `C[C@@H]1[C@H](O)[C@@H](C)C=CC=CCCC=CC=CC=CC=C[C@H](O[C@H]2O[C@@H](C)[C@H](O)[C@@H](N)[C@@H]2O)CC2O[C@](O)(C[C@@H](O)[C@H](O)CC[C@@H](O)C[C@@H](O)C[C@@H](O)CC(=O)O[C@H]1C)C[C@H](O)[C@H]2C(=O)O`, the Potency entry is “inactive”.

As to `CSCC[C@@H](NC(=O)[C@@H](Cc1ccccc1)NC(=O)CNC(=O)CNC(=O)[C@@H](N)Cc1ccc(O)cc1)C(=O)O`, the Potency result was “inactive”.

For `O=c1[nH]c2ccc(Cl)cc2c(N[C@@H]2CN3CCC2CC3)c1-c1nc2ccccc2[nH]1`, the Potency is 0.109 µM (active).

`ClC1=C(Cl)[C@]2(Cl)[C@@H]3[C@@H]4C[C@@H]([C@H]5O[C@@H]45)[C@@H]3[C@@]1(Cl)C2(Cl)Cl`: the Potency is 28.2 µM (active).

On to `CCOC(=O)Nc1ccc(NCc2ccc(F)cc2)cc1N`, for which the Potency result is “inactive”.

As for `C1=C2CCCN[C@H]2[C@@H]2C[C@H]1[C@@H]1CCCCN1C2`, the Potency result is “inactive”.

With `CC1=C(O)C(=O)C=C2C1=CC=C1[C@@]2(C)CC[C@@]2(C)[C@@H]3C[C@](C)(C(=O)O)CC[C@]3(C)CC[C@]12C`, the Potency is 2.43 µM (active).

For `CCN1C[C@]2(OC(=O)c3ccccc3NC(C)=O)CC[C@H](OC)[C@@]34[C@H]5CC6[C@@H](OC)C[C@](O)(C(C[C@@H]23)[C@@H]14)[C@@]5(O)[C@@H]6OC`, the Potency entry was “inactive”.

Take `C[C@]12CC[C@H]3[C@@H](CCC4=CC(=O)CC[C@@]43C)[C@H]1CC[C@H]2OC(=O)CCC1CCCC1`: the Potency entry is “inactive”.

Take `CC(N[C@H]1C[C@H]1c1ccccc1)c1ccc2c(c1)OCCO2` (stereo not given in full): the Potency result is “inactive”.

`c1cc2c(cc1[C@H]1OC[C@H]3[C@H]1CO[C@H]3c1ccc3c(c1)OCO3)OCO2`: the Potency result is “inactive”.

In the case of `C[C@]12COC(=O)C[C@@H]1CC[C@@H]1[C@H]2CC[C@@]2(C)[C@H]1CC[C@]2(C)O`, the Potency entry was “inactive”.

For the compound `OCCCBr`, the Potency result is “inactive”.

With `Cc1c(C(=O)Nc2cccc(C(F)(F)F)c2)cc(-c2ccccc2)n1CCCN1CCOCC1`, the Potency is 24.3 µM (active).

For the compound `CCOCCOC(C)=O`, the Potency result was “inactive”.

Turning to `NC1=NC(=O)N2CC12` (stereo not given), the Potency result is “inactive”.

On to `CC(C)(C)NC[C@H](O)c1ccc(O)cc1Cl`, for which the Potency result was “inactive”.

As for `COC1=C[C@@H]2[C@@H]3Cc4ccc(OC)c(O)c4[C@]2(CCN3C)CC1=O`, the Potency result is “inactive”.

For `CC=C(C)C(=O)N[C@@H](c1ccccc1)[C@@H](O)C(=O)O[C@H]1C[C@@]2(O)[C@@H](OC(=O)c3ccccc3)[C@@H]3[C@]4(OC(C)=O)CO[C@@H]4C[C@H](O)[C@@]3(C)C(=O)[C@H](OC(C)=O)C(=C1C)C2(C)C`, the Potency is 0.001 µM (active).

For the compound `C[C@@]12OC(=O)[C@]1([C@@H](O)[C@@H]1C=CCCC1)NC(=O)[C@H]2CCCl`, the Potency is 0.0685 µM (active).

`Oc1ccc2c3c1O[C@H]1[C@@H](O)C=C[C@H]4[C@@H](C2)NCC[C@@]341`: the Potency entry was “inactive”.

Regarding `CCC1(CCC(C)C)C(=O)NC(=O)NC1=O`, the Potency result was “inactive”.

For the compound `COC[C@H]1OC(=O)c2coc3c2[C@@]1(C)C1=C(C3=O)[C@@H]2CC[C@H](O)[C@@]2(C)C[C@@H]1OC(C)=O`, the Potency was 0.306 µM (active).

Take `CC[C@@H](C(N)=O)N1CCCC1=O`: the Potency result was “inactive”.

On to `CC(C)Oc1cccc(NC(=O)c2ccccc2C(F)(F)F)c1`, for which the Potency is 25.2 µM (active).

In the case of `COc1ccc2c(c1)CN(C)CC2c1ccc(Cl)c(Cl)c1` (stereo not given), the Potency is 21.7 µM (active).

For the compound `CN1CCN(c2ccc([N+](=O)[O-])c3no[n+]([O-])c23)CC1`, the Potency was 34.3 µM (active).

`C=CCON=C(C[C@H]1O[C@@H]2O[C@]3(C)CC[C@@H]4[C@H](C)CC[C@@H]([C@H]1C)[C@@]24OO3)[C@H]1O[C@@H]2O[C@]3(C)CC[C@H]4[C@H](C)CC[C@@H]([C@@H]1C)[C@@]24OO3`: the Potency was 0.306 µM (active).

Turning to `Cc1cc(O)ccc1Cl`, the Potency entry was “inactive”.

`CC(C)(O)C=CC(=O)[C@](C)(O)[C@H]1[C@H](O)C[C@]2(C)[C@@H]3CC=C4[C@@H](C=C(O)C(=O)C4(C)C)[C@]3(C)C(=O)C[C@@]12C`: the Potency was 0.137 µM (active).

As for `CC(=O)N(C)c1cccc(-c2ccnc3c(C(=O)c4cccs4)cnn23)c1`, the Potency entry was “inactive”.

Take `O=S(=O)(O)C(F)(F)C(F)(F)C(F)(F)C(F)(F)F`: the Potency result was “inactive”.
